Screens (PubChem BioAssay)
Hits are enriched below; roughly 21% of the tested compounds scored in any of these assays.
NS1 function inh = qHTS Assay for Inhibitors of Influenza NS1 Protein Function; AID 2326, 2010; Potency, µM (highest dose often 46.1 µM), for the others: at the highest dose activity, positive = more growth; 0.4% of 270,000 active; calls by dose curve; note: potency is the fitted concentration of half-maximal effect; actives are rising curves; nearly all actives have a fitted effect of over 50% in size
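Read-out: OD600 growth recovery of NS1-expressing budding yeast. Cells grown overnight at 30C in -URA glucose medium, washed, resuspended and diluted 1:100 in 2% galactose assay medium, pH 6.0. Same strain lacking NS1 served as positive control.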
Shiga inhibitor = A qHTS for Small Molecule Inhibitors of Shiga Toxin | Vero cells, Shiga toxin protein synthesis inhibition reporter | inhibition, % at 38.7 µM | 9.2% of 290,000 active; in the data active = inhibition mostly above about 28%, no sharp cut-off; inactive = mostly below about 43%; note: 0% is about no effect
Pf growth 48h = Primary qHTS for delayed death inhibitors of the malarial parasite plastid, 48 hour incubation. 5.9% of 310,000 active. Potency, µM (highest dose often 28.7 µM), without a hit: at the highest dose activity change, negative = inhibition, actives largely listed as inhibitors. P. falciparum luciferase growth in erythrocytes, 48 h; note: potency is the fitted concentration of half-maximal effect; % is set by controls: 0 for no effect and ±100 for the full control effect
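Cell-based growth assay: transgenic P. falciparum expressing firefly luciferase, cultured in red cells within RPMI 1640 containing 0.5% w/v Albumax, 24 mM bicarbonate and gentamycin. A drop in luciferase activity indicates inhibition.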
CHX counter = Cycloheximide Counterscreen for Small Molecule Inhibitors of Shiga Toxin; 12% of 300,000 active; cell reporter, cycloheximide protein synthesis inhibition counterscreen; max response, %; in the data active = max response mostly above about 13%, no sharp cut-off; inactive = mostly below about 14%; note: read at 38.3 µM for the half of the compounds with a filed dose; 0% is about no effect
Pf growth 96h = Primary qHTS for delayed death inhibitors of the malarial parasite plastid, 96 hour incubation; P. falciparum luciferase reporter growth, 96 h; Potency, µM (top dose mostly 28.7 µM), for the others: top-dose activity change, negative = inhibition, hits mostly inhibitors; 6.9% of 320,000 active; note: potency is the fitted concentration of half-maximal effect; % is set by controls: 0 for no effect and ±100 for the full control effect
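Erythrocytes infected with luciferase-expressing P. falciparum were dispensed at 2% hematocrit and 0.05% parasitemia (final), then incubated with compounds 96 hours at 37 C in 5% CO2. Luminescence after detection reagent addition reported growth.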
FBPA Giardia inh = qHTS Assay for Inhibitors of Fructose-1,6-bisphosphate Aldolase from Giardia Lamblia; AID 2451, 2010; A8B2U2; purified Giardia FBPA; 0.71% of 290,000 active; Potency, µM (series often up to 59.6 µM), for the others: at the highest dose activity, negative = inhibition, most hits filed as inhibitors; note: potency is the fitted concentration of half-maximal effect; % is set by controls: 0 for no effect and ±100 for the full control effect; nearly all actives have a fitted effect of over 55% in size
Target sequence (A8B2U2 whole entry, looked up): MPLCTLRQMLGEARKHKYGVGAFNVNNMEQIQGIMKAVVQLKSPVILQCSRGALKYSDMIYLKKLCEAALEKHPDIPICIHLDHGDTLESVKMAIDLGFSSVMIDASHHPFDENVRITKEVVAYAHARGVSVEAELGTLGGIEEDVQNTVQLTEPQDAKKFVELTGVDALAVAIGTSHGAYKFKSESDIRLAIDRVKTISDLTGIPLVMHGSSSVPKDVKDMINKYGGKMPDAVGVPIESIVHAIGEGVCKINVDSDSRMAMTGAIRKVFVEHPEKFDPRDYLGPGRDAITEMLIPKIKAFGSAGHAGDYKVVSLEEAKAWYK
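40 nM FBPA preincubated 10 min at RT with compound (up to 57.5 uM final), then substrate plus GAPDH/TPI/NAD/arsenate coupling and diaphorase/resazurin added. Fluorescence read after 20 min at RT, 525/598 nm.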
An asterisk follows results filed as active; ! = not active in a repeat. Unless noted, calls come from the whole dose curve; as a rule, active = well fitted curve in the direction sought with a large enough effect; inconclusive = small, poorly fitted or top-dose-only effect, or another doubt; inactive = no such curve, though single readings can be large; an effect the other way counts as inactive or inconclusive.

`COc1ccc(F)c(CN2CCN(CCc3ccccc3)C(CCO)C2)c1` (stereo unspecified) gave NS1 function inh 9.7%, Pf growth 48h -23.0%, CHX counter -1.2, Pf growth 96h 3.7µM* and FBPA Giardia inh -2.7%.
For COc1ccc(S(=O)(=O)N2CCOCC2)cc1N(C)S(=O)(=O)c1ccc(C)cc1 the results were NS1 function inh -12.8%, Shiga inhibitor -28.6, Pf growth 48h -25.7%, CHX counter 6.6 and Pf growth 96h 29.6%.
For CCN(CC)CCCN1C(=O)C(=O)/C(=C(/O)c2ccc3c(c2)OCO3)C1c1ccccn1 (stereo unspecified) the results were NS1 function inh 9.9%.
For CCCCN(CC)C(=S)Nc1ccc2nc(N3CCN(C)CC3)cc(C)c2c1 the results were NS1 function inh -7.6%, Shiga inhibitor 28.4, Pf growth 48h inconclusive, CHX counter 27.7*, Pf growth 96h 8.9% and FBPA Giardia inh -13.4%.
`Cc1ccc(-n2c(CCC(=O)O)ccc2-c2cccs2)cc1` gave NS1 function inh 10.1%, Shiga inhibitor 97.2*, Pf growth 48h 15.4%, CHX counter 25.1* and FBPA Giardia inh 6.9%.
Screening Cc1cc(C)cc(NC(=O)C(c2ccccc2)N2CCN(CC(=O)NC3CC3)CC2)c1 (stereo unspecified) returned Pf growth 48h 5.22µM* and Pf growth 96h 9.28µM*.
For COc1ccc(/C=C2/CCCC(C(=O)C(F)(F)F)=C2O)cc1OC the results were NS1 function inh 0.5%, Shiga inhibitor 24.9, Pf growth 48h 18.1%, CHX counter 12.1, Pf growth 96h 47.3% and FBPA Giardia inh -6.6%.
Screening O=C(Nc1nc2ccc(Cl)cc2s1)c1ccco1 returned NS1 function inh -65.8%, Shiga inhibitor 62.3*, Pf growth 48h 188.5%, CHX counter 41.2* and FBPA Giardia inh -1.9%.
For CCOCCn1cnc2sc(C(=O)NCCCN3CCOCC3)c(C)c2c1=O the results were NS1 function inh 5.4%, Shiga inhibitor 11.9, Pf growth 48h 39.8%, CHX counter 7.9 and Pf growth 96h -28.3%.
COC(=O)C1=C(c2ccc(-c3ccccc3)c(F)c2)C[C@@H]2CC[C@H]1N2C(=O)NCCNC(C)=O was read as Pf growth 48h inconclusive and Pf growth 96h -5.9%.
For COC(=O)C1=C(c2c(C)noc2C)C[C@@H]2CC[C@H]1N2C(=O)NCc1ccc(F)cc1 the results were Pf growth 48h 28.3% and Pf growth 96h 20.3%.
For COc1ccc(NC(=O)CSc2nnc(-c3ccccc3)n2N)cc1 the results were NS1 function inh -1.5%, Shiga inhibitor 1.8, Pf growth 48h -3.1%, CHX counter -0.3, Pf growth 96h 28.5% and FBPA Giardia inh 0.5%.
Cc1onc(-c2c(F)cccc2Cl)c1C(=O)NC1C(=O)N2C1SC(C)(C)C2C(=O)O (stereo unspecified) was read as Pf growth 48h -13.9% and Pf growth 96h -22.6%.
`CC(C)c1nnc(NC(=O)C2CCCN2C(=O)Nc2cccc(Cl)c2)s1` (stereo unspecified) gave NS1 function inh 9.1%, Shiga inhibitor -2.0, Pf growth 48h 38.7%, CHX counter -3.0, Pf growth 96h 0.1% and FBPA Giardia inh 11.7%.
`C/C(N)=C(/C#N)C(=O)CSc1cc(Cl)ccc1Cl` gave NS1 function inh -5.7%, Shiga inhibitor 4.8, Pf growth 48h 16.7%, CHX counter -1.4, Pf growth 96h 2.4% and FBPA Giardia inh 7.8%.
Screening O=C(/C=C/c1ccc(F)cc1)Nc1ccc(S(=O)(=O)N2CCOCC2)cc1 returned NS1 function inh -6.1%, Shiga inhibitor 10.2, Pf growth 48h 10.4µM*, CHX counter 10.2, Pf growth 96h inconclusive and FBPA Giardia inh -0.1%.
`Cc1ccc(NC(=O)C2COc3ccccc3O2)cc1S(=O)(=O)N1CCCCC1` (stereo unspecified) gave Pf growth 48h 9.28µM* and Pf growth 96h inconclusive.
For C[C@H](CN(C)C)C(C#N)(c1ccccc1)c1ccccc1 the results were NS1 function inh -5.2%.
For CCOc1ccccc1Nc1nnc(C)c(=O)[nH]1 the results were NS1 function inh -6.9%, Shiga inhibitor -16.4, Pf growth 48h 4.7%, CHX counter -2.2, Pf growth 96h -2.4% and FBPA Giardia inh -0.8%.
Screening Nc1c(C(=O)CSc2nncn2-c2ccccc2)c(=O)[nH]c(=O)n1C1CC1 returned Pf growth 48h inconclusive and Pf growth 96h 11.7µM*.
Cc1ccc2nc(-c3ccc(NC(=O)CNC4CC4)cc3)sc2c1 was read as NS1 function inh 9.5%, Shiga inhibitor 95.0*, Pf growth 48h 241.1%, CHX counter 42.1*, Pf growth 96h 237.6% and FBPA Giardia inh inconclusive.
Screening Oc1c(Br)cc(Br)cc1CN1CCN(Cc2ccccc2)CC1 returned NS1 function inh 1.9%, Shiga inhibitor -2.4, Pf growth 48h 1.85µM*, CHX counter 0.2 and FBPA Giardia inh -11.7%.
For CN(C)CC(C)(C)CNC(C(=O)Nc1ccc(Cl)cc1C(F)(F)F)c1ccccc1 (stereo unspecified) the results were Shiga inhibitor -7.9, Pf growth 48h inconclusive, CHX counter 6.2, Pf growth 96h inconclusive and FBPA Giardia inh -0.1%.
For CCOC(=O)c1ccc(NC(=S)N2CCSC2c2ccc(Br)cc2)cc1 (stereo unspecified) the results were NS1 function inh -3.9%, Shiga inhibitor 16.2, Pf growth 48h -17.8%, CHX counter 13.3*, Pf growth 96h -20.8% and FBPA Giardia inh -6.2%.
Screening CC12CCC(c3c(CO)nn(-c4ccccc4)c31)C2(C)C (stereo unspecified) returned NS1 function inh -5.2%, Shiga inhibitor 10.8, Pf growth 48h inconclusive, CHX counter -1.2, Pf growth 96h 10.4µM* and FBPA Giardia inh 10.7%.
Screening Cc1ccc(NC(=O)C(c2ccccc2)N2CCN(CC(=O)NC3CC3)CC2)cc1Cl (stereo unspecified) returned Pf growth 48h 5.22µM* and Pf growth 96h inconclusive.
